Compound activity (PubChem)
Only some compounds are listed: those with a hit (about 1.5% of all), similar ones and a draw of the others.
HTT ATP protect: Huntington cell model cytoprotection by ATP luminescence; PC12 HTT-Q103 induced, cytoprotection, ATP luminescence, 40 h; Potency, µM (titrated, usually from 56.4 µM), without a hit: cytoprotection (ATP increase), usual class: activators; 0.14% of 230,000 active; note: % of control where 0% means no effect; nearly all actives have a fitted effect of over 45% in size
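Quantitative HTS on tebufenozide-induced (100 nM) PC12 cells expressing HTTQ103 exon 1–GFP; compounds tested as a concentration series; survival measured via cellular ATP.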
LMNA splice mod: changes lamin A minigene splicing in HeLa cells | HeLa LMNA splicing GFP/RFP minigene ratio, 48 h | Potency, µM (titrated, usually from 46.1 µM), for inactives: at the top dose ratio change, negative = inhibition, most hits filed as inhibitors | 0.01% of 200,000 active; active = well fitted inhibition curve with a large enough effect in the signal ratio, with a control signal flat, not every such curve was filed as active; inconclusive = small, poorly fitted or top-dose-only effect, or effect the other way, or a change in a side signal; the % refers to the signal ratio; note: % is set by controls: 0 for no effect and ±100 for the full control effect
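S3 HeLa stable clones carrying a lamin A-EGFP splicing minigene plus DsRed2 were seeded at 600 cells/well in Opti-MEM with 2% FBS, pin-dosed and incubated 48 h at 37°C. Acumen cytometry (488 nm) gave the GFP/RFP total-intensity ratio.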
NPSR antagonist: blocks cAMP signaling of the human neuropeptide S receptor | Q6W5P4 | CHO-NPSR cells, cAMP TR-FRET, antagonist mode | Potency, µM (series often up to 38.3 µM), for the others: at the highest dose activity change, negative = inhibition, hits mostly inhibitors | 1% of 220,000 active | AID 1461; note: % is set by controls: 0 for no effect and ±100 for the full control effect; nearly all actives have a fitted effect of over 50% in size
Target sequence (Q6W5P4 whole entry, looked up): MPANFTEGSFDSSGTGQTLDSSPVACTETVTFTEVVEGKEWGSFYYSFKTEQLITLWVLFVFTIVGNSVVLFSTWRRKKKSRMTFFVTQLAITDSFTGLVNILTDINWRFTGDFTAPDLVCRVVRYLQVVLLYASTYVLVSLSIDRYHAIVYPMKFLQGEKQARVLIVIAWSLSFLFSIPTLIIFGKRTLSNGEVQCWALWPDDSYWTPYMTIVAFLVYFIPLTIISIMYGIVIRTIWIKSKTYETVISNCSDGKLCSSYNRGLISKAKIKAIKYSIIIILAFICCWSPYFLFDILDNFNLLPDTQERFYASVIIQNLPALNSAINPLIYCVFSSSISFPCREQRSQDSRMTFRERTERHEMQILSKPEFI
Epigenetic reg: derepresses silenced GFP reporter in murine cells; AID 1865; 0.2% of 280,000 active; murine LDR cells, GFP reporter derepression, 30 h; Potency, µM (series often up to 53.9 µM), inactives show at the top dose GFP activation, actives largely listed as activators; note: % of control where 0% means no effect; nearly all actives have a fitted effect of over 60% in size
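Reporter derepression read as number of fluorescent GFP-positive objects, 20-120 um in size, counted by laser-scanning cytometer. Mouse LDR line with an epigenetically silenced CMV-GFP locus; compound incubation 30 h, 37 C.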
HttQ103 aggreg: reduces HttQ103-GFP aggregates in PC12 cells | PC12 HttQ103-GFP aggregates, Acumen cytometry, 40 h | Potency, µM (series often up to 46.1 µM), for inactives: top-dose activity change, negative = inhibition, usual class: inhibitors | 1.1% of 220,000 active | AID 1688; note: % is set by controls: 0 for no effect and ±100 for the full control effect; nearly all actives have a fitted effect of over 60% in size
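Compounds (qHTS titration) were added to PC12 cells expressing an ecdysone-driven HTT exon 1 Q103–GFP fusion after induction with 100 nM tebufenozide. Aggregate formation was measured as GFP objects in cell lysates.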
The depositor's hits bear a star; ! = a repeat was not active; [ ] = another dose, or the depositor's remark. Unless noted, calls come from the whole dose curve; as a rule, active = well fitted curve in the direction sought with a large enough effect; inconclusive = small, poorly fitted or top-dose-only effect, or another doubt; inactive = no such curve, though single readings can be large; an effect the other way counts as inactive or inconclusive. Potency is the fitted concentration of half-maximal effect.

Screening COc1ccccc1N1CCN(CCCNc2cc(=O)n(C)c(=O)n2C)CC1 returned HTT ATP protect 31.6µM*!, LMNA splice mod inconclusive, NPSR antagonist -3.9%[46.1 µM], Epigenetic reg 2.4% and HttQ103 aggreg 24.4%.
For CCOC(=O)c1sc(NC(=O)c2ccc(Cl)s2)cc1C the results were HTT ATP protect -8.2%[10 µM], LMNA splice mod -14.7%, NPSR antagonist -8.0%[46.1 µM], Epigenetic reg 0.0% and HttQ103 aggreg -14.7%.
For CCC(=O)/C=C1/Sc2ccccc2N1CC the results were HTT ATP protect 2.6%[10 µM], LMNA splice mod -5.6%, NPSR antagonist -6.1%[46.1 µM], Epigenetic reg 1.0% and HttQ103 aggreg 7.08µM*.
Screening Cc1cc(C)c(S(=O)(=O)Nc2ccccc2C(=O)O)cc1C returned Epigenetic reg -3.0%.
Screening CC(=O)c1ccc(Sc2nnnn2-c2ccccc2)c([N+](=O)[O-])c1 returned HTT ATP protect 6.4%[10 µM], LMNA splice mod inconclusive, NPSR antagonist -16.2%, Epigenetic reg 2.5% and HttQ103 aggreg 12.4%.
COc1ccc(CNC(=O)CSc2ncc3c(n2)-c2ccc(Cl)cc2N(Cc2ccccc2)S3(=O)=O)cc1 was read as Epigenetic reg 15.8µM*.
`O=C(Nc1nc(-c2ccccc2)cs1)c1ccccc1NS(=O)(=O)c1ccc(F)cc1` gave HTT ATP protect -71.5%[10 µM], LMNA splice mod inconclusive, NPSR antagonist inconclusive, Epigenetic reg -1.8% and HttQ103 aggreg 1.78µM*.
For O=c1c(-c2ccccc2)c1-c1ccccc1 the results were HTT ATP protect 11.2µM*, LMNA splice mod inconclusive, NPSR antagonist -35.7%, Epigenetic reg -1.1% and HttQ103 aggreg 14.1µM*.
Screening FC(F)(F)c1nc(N2CCCC2)ncc1-c1nnnn1-c1ccc(Cl)cc1 returned HTT ATP protect 3.55µM*, LMNA splice mod inconclusive, NPSR antagonist inconclusive, Epigenetic reg 0.8% and HttQ103 aggreg inconclusive.
Screening Cc1ccc(NC(=O)c2sc3ncn(Cc4cccc(F)c4)c(=O)c3c2C)c(Br)c1 returned LMNA splice mod 15.3%[46 µM] and Epigenetic reg -1.1%.
`Cc1cc(C)n(-c2nc(N(c3ccccc3)c3ccccc3)nc(-n3nc(C)cc3C)n2)n1` gave HTT ATP protect -15.2%[10 µM], LMNA splice mod -2.4%, NPSR antagonist 12.6µM*, Epigenetic reg 0.1% and HttQ103 aggreg -26.5%.
For Cc1ccccc1N=Cc1cc2c(cc1O)OC(N)=C(C#N)C2c1ccccc1 (configuration not stated) the results were HTT ATP protect 25.6%[1.9 µM], LMNA splice mod inconclusive, NPSR antagonist inconclusive, Epigenetic reg 0.0% and HttQ103 aggreg inconclusive.
`Cc1ccc(C)c(N2CCN(C(=O)CN3C(=O)COc4ccc(S(=O)(=O)N5CCCC5)cc43)CC2)c1` gave Epigenetic reg 5.5%.
Screening COc1ccc(NC(=O)c2sc3nc(-c4cccnc4)ccc3c2N)cc1OC returned HTT ATP protect -1.0%[10 µM], NPSR antagonist 0.0%[7.67 µM], Epigenetic reg 7.08µM* and HttQ103 aggreg 7.5%[9.22 µM].
Screening COc1ccc(-c2nc(SCC(=O)NCc3ccccc3Cl)n[nH]2)cc1 returned LMNA splice mod -28.7%[46 µM] and Epigenetic reg 2.1%.
CCOc1ccc(C(C)NC(=S)NC2CCCCC2)cc1OCC (configuration not stated) was read as HTT ATP protect -6.9%, LMNA splice mod inconclusive, NPSR antagonist -13.6%, Epigenetic reg 0.5% and HttQ103 aggreg inconclusive.
`COc1ccc(-[n+]2c(C)cc(/C=C3\Sc4ccccc4N3C)cc2C)cc1` gave NPSR antagonist inconclusive, Epigenetic reg 3.16µM* and HttQ103 aggreg 1.12µM*.
`COc1cc([N+](=O)[O-])cc(/C=N/NC(=O)C(C)Nc2ccccc2C)c1O` (configuration not stated) gave HTT ATP protect -6.5%[10 µM], LMNA splice mod inconclusive, NPSR antagonist -1.7%, Epigenetic reg -1.6% and HttQ103 aggreg 12.6µM*.
`CCCCCCOc1ccc(C(=O)n2cnc(N)n2)cc1` gave HTT ATP protect 12.6µM*, LMNA splice mod -3.7%, NPSR antagonist -2.5%[46.1 µM] and Epigenetic reg -1.0%.
COc1cc(CN(C(=O)COc2ccc(Br)cc2)c2ccccn2)cc(OC)c1OC was read as LMNA splice mod inconclusive and Epigenetic reg -2.2%.
Screening COc1ccc2c(c1)Sc1ccccc1N2 returned HTT ATP protect 1.2%[10 µM], LMNA splice mod inconclusive, NPSR antagonist -14.9%, Epigenetic reg -1.4% and HttQ103 aggreg 7.94µM*.
`COc1ccc(-c2cc(=O)n3[nH]cnc3n2)cc1` gave LMNA splice mod inconclusive and Epigenetic reg -0.2%.
Screening O=[N+]([O-])c1ccc2c(N=Nc3ccc4ccccc4c3O)c(O)cc(S(=O)(=O)O)c2c1 returned HTT ATP protect 4.9%[10 µM].
`c1ccc(-n2cnc3ccccc32)cc1` gave HTT ATP protect -21.5%, LMNA splice mod 2.5%[46 µM], NPSR antagonist 7.3%, Epigenetic reg 0.4% and HttQ103 aggreg inconclusive.
`CC1CCN(c2nc(-c3ccccc3)c(C#N)c(=O)[nH]2)CC1` gave HTT ATP protect 8.7%, LMNA splice mod 2.1%, NPSR antagonist 12.6µM*, Epigenetic reg -1.1% and HttQ103 aggreg -6.1%.
`CCOC(=S)SCC(=O)Nc1nccs1` gave HTT ATP protect -13.4%[10 µM], NPSR antagonist -26.5%, Epigenetic reg inconclusive and HttQ103 aggreg 5.62µM*.
For N#C/C(=C\Nc1ccccn1)C(=O)c1ccco1 the results were HTT ATP protect -0.2%[10 µM].
For Cc1ccccc1-c1ccc2ncnc(-n3ccnc3)c2c1 the results were HTT ATP protect 1µM* and LMNA splice mod inconclusive.
`CCN1C/C(=C/c2cccs2)c2nc3ccccc3c(C(=O)O)c2C1` gave HTT ATP protect 5.2%[10 µM], NPSR antagonist 13.1%, Epigenetic reg -1.0% and HttQ103 aggreg -11.9%[9.22 µM].
NC(=O)c1ccc(NC(=O)COC(=O)c2c3c(nc4ccccc24)/C(=C\c2cccs2)CCC3)cc1 was read as HTT ATP protect 3.5%[0.074 µM], LMNA splice mod inconclusive, NPSR antagonist -37.5%, Epigenetic reg -0.9% and HttQ103 aggreg inconclusive.
CCN(CCCNC(=O)C1c2ccccc2C(=O)N(CCOC)C1c1ccc(F)cc1)Cc1ccccc1 (configuration not stated) was read as HTT ATP protect -21.3%, LMNA splice mod 1.8%[9.22 µM], NPSR antagonist 10µM*, Epigenetic reg -0.1% and HttQ103 aggreg 0.3%.
Screening C=CCn1c(NC(C)c2cc(Cl)ccc2O)nc2ccccc21 (configuration not stated) returned HTT ATP protect -3.4%, LMNA splice mod 9.9%, NPSR antagonist inconclusive, Epigenetic reg 1.7% and HttQ103 aggreg 11.2µM*.
Screening COc1ccc(NC(=O)c2c(NCc3ccc(N(C)C)cc3)sc3c2CCC3)cc1 returned LMNA splice mod -15.2%[46 µM] and Epigenetic reg -1.1%.
